APOBEC3G inh = APOBEC3G (human) deaminase inhibition; recombinant A3G, ssDNA deamination FAM/TAMRA fluorescence; actives 0.28% (n = 330,000); inhibition, % at 20 µM;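 active = inhibition of at least 40% at 20 µM, with no more than 30% in the related APOBEC3A deaminase screen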
Target sequence (Q9HC16 whole entry, looked up): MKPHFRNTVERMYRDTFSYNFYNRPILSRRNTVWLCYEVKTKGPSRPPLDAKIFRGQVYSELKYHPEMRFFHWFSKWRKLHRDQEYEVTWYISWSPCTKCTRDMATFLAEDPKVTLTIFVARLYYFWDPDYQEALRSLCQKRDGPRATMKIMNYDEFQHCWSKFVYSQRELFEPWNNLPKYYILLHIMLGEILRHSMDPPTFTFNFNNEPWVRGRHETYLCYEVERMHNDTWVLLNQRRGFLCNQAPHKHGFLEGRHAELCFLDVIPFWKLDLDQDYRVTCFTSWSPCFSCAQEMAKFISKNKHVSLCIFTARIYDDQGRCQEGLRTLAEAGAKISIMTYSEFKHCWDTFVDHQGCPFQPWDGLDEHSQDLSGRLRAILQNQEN
A3A deaminase = blocks human APOBEC3A ssDNA deamination; P31941; recombinant A3A, FAM/TAMRA ssDNA deamination fluorescence; inhibition, % at 20 µM; actives 0.41% (n = 330,000);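 active = at least 40% inhibition at 20 µM here, with at most 30% in a related deaminase screen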
Target sequence (P31941 whole entry, looked up): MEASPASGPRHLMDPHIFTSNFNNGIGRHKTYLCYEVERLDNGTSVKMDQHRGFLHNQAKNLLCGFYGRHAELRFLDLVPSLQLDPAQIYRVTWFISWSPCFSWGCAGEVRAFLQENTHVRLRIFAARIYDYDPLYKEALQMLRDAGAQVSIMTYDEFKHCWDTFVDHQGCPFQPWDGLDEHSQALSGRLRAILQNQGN
AHR activator = human AHR activation; P35869; AHR-responsive luciferase reporter cells, luminescence; activation, % at 5 µM; actives 2.5% (n = 320,000); in the data active = activation above about 47%
NTR1 ag = NTR1 (human) agonism; P30989; activation, % at 20 µM; actives 0.17% (n = 330,000); NTR1-U2OS beta-arrestin-GFP spot imaging, agonist mode; AID 493036;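 active = activation at or above 40% of the spot to cytoplasm intensity ratio, with at least 20 cells analyzed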
Large screens that a line does not name were inactive. A selection: hits, their analogues and other compounds. The true share with any hit is near 3.2%.

O=C(CSCc1c(Cl)cccc1Cl)Nc1ccc2c(c1)OCO2	AHR activator 47
COc1ccc(NC(=O)c2ccc(NC(=O)c3ccco3)cc2)c(OC)c1	none
CC1=NN(c2ccccc2)C(=O)/C1=C/c1ccc[nH]1	AHR activator 85
COc1ccccc1/C=N/Nc1nncc2ccccc12	none
Cc1ccc(CNC(=O)CCSCc2ccccc2C)cc1	none
CN(CC(=O)NCC(=O)Nc1ccc(F)cc1)C1CCS(=O)(=O)C1 (stereo not drawn)	none
CCOc1nc(-c2ccc(Cl)cc2)nc2ccccc12	AHR activator 62
Clc1ccccc1-c1nnc2sc(-c3cccs3)nn12	AHR activator 71
C=CCn1c(SCC(=O)NCCc2ccccc2)nc2c([nH]c3ccccc32)c1=O	AHR activator 60
Cn1c(/C(C#N)=C(\O)c2ccc([N+](=O)[O-])s2)nc2ccccc21	none
O=C(/C=C/c1c[nH]c2ccccc12)c1cccc2ccccc12	AHR activator 68
COc1ccc(/C=C/C(=O)NC(=S)Nc2cc3oc4ccccc4c3cc2OC)cc1	none
O=C(c1ccccc1)c1c[nH]c(C(=O)NNc2ccccc2)c1	none
O=c1[nH]c(SCc2ccccc2)nc2[nH]ncc12	none
CCOC(=O)Cn1c(=O)n(CC(=O)OCC)c2ccccc21	none
Cc1ccc(N=Nc2ccc3ccccc3c2O)cc1	AHR activator 53
CSc1ncccc1C(=O)NC1CCN(Cc2ccccc2)CC1	none
O=C1CC(c2c[nH]c3ccccc23)C(=O)N1c1ccccc1 (stereo not drawn)	none
N#Cc1nc(COc2ccccc2)oc1NCCCn1ccnc1	AHR activator 79
COc1ccc(C(=O)Nc2nc(-c3cccs3)c(NC(C)=O)s2)cc1	none
CC(OC(=O)C1CCN(c2ccc(C(F)(F)F)cn2)CC1)C(=O)Nc1cccc([N+](=O)[O-])c1 (stereo not drawn)	none
CC(=O)Nc1cccc(C(=O)N/N=C/c2c[nH]c3ccccc23)c1	AHR activator 76
Cc1occc1C(=O)Nc1cc(=O)n(C)c(=O)n1C	AHR activator 66
CCOC(=O)c1c(NC(=O)c2ccccc2C(=O)O)sc2c1CCCC2	none
O=C(N/N=C/c1ccccn1)c1c[nH]c2ccccc12	AHR activator 57
Cn1c(=O)cc(OCC(=O)N2CCCc3ccccc32)c2ccccc21	AHR activator 50
Cc1cc(=O)[nH]c(/N=C(\N)Nc2ccc(Oc3ccccc3)cc2)n1	none
CC(=O)Oc1c2occc2cc2ccc(=O)oc12	none
Cc1ccccc1C(=O)N/N=C/c1cccc2ccccc12	none
CN(C)c1nc(N)nc(/C(C#N)=C/C2CC3C=CC2C3)n1 (stereo not drawn)	AHR activator 47
Cn1cc(/C=C/c2cc[n+](C)cc2)c2cc(F)ccc21	none (no result: APOBEC3G inh, A3A deaminase, NTR1 ag)
CCCCc1ncc(CN2CCC(n3nccc3NC(=O)c3ccccc3OC)CC2)[nH]1	none
O=C(O)c1ccccc1C(=O)Nc1ccccn1	none
CCc1nc2oc3ccccc3c(=O)c2c(=O)n1-c1ccc(C)cc1	AHR activator 64
COc1ccc(-c2nc3c4ccccc4[nH]c(=O)n3n2)cc1	AHR activator 112
CCn1c(SCC(=O)N(C)c2ccccc2)nc2c([nH]c3ccccc32)c1=O	AHR activator 72
COc1ccc(C(=O)N(C)CC2CCN(CCc3cccc(C(F)(F)F)c3)CC2)cc1C	none
Cn1ncc(Cl)c1C(=O)Nc1nc2ccc(Cl)cc2s1	AHR activator 59.6
Fc1ccc(N=c2ssnc2Cl)c(F)c1	APOBEC3G inh 74
Cc1cc2nc(-c3cccnc3SCC(=O)NCc3ccco3)[nH]c2cc1C	AHR activator 64
Cn1c(NC(=O)c2cc(-c3ccc4c(c3)OCO4)nc3ccccc23)cc(=O)n(C)c1=O	none
COc1cccc(-c2nn(C)c3sc(C(=O)N4CCN(c5ccccn5)CC4)cc23)c1	AHR activator 58
O=C1COc2ccc(C(=O)COC(=O)c3cc(S(=O)(=O)NCc4ccccc4)ccc3O)cc2N1	none
COc1ccc(-c2nc3c(Br)c(N)c(Br)cc3o2)cc1	AHR activator 49
O=C(COc1cccnc1[N+](=O)[O-])Nc1ccc(Cl)c(S(=O)(=O)N2CCOCC2)c1	none
Cc1sc2nc(CSc3nnnn3-c3ccc(Cl)cc3)[nH]c(=O)c2c1C	AHR activator 51
CN1CCN(C(=O)c2cc3cc(F)ccc3[nH]2)CC1	none (no result: AHR activator)
CCOC(=O)CCC(=O)Nc1ccc([N+](=O)[O-])cc1C	none
C=CCn1c(=O)c2c(nc3n2CC(C)CN3CCc2ccccc2)n(C)c1=O (stereo not drawn)	none
Nc1nc(OCC2CCCCC2)c2[nH]cnc2n1	AHR activator 56
COc1cc(C2Nc3cc(C)c(C)cc3NC3=C2C(=O)CC(C)(C)C3)ccc1OC(C)=O (stereo not drawn)	AHR activator 61
CC(OC(=O)Cc1coc2ccc3ccccc3c12)C(=O)NC(N)=O (stereo not drawn)	none
Cc1c(C)c2cc(Cl)c(OCC(=O)NC3CC(C)(C)NC(C)(C)C3)cc2oc1=O	none
O=C(CSc1nnc(-c2ccc(Cl)cc2)n1Cc1ccco1)c1cccs1	AHR activator 87
Cc1cc(C)c(C)c(OCCCn2ccnc2)c1	AHR activator 58
COc1ccc(NC(=O)c2cc3c(-c4ccc(OC)c(OC)c4)nn(C)c3s2)cc1OC	none
CC(=O)Nc1nccc(-c2cc(-c3ccccc3)no2)n1	AHR activator 50
CS(=O)(=O)c1ccc2nc(NC(=O)c3cc4ccccc4o3)sc2c1	none
O=C(NNc1nc2ccccc2s1)Nc1ccc(F)cc1	AHR activator 75
Cc1c(NC(=O)Nc2ccc(F)cc2F)c(=O)n(-c2ccccc2)n1C	none
CCOc1ccccc1NC(=O)/C=C/c1ccccc1[N+](=O)[O-]	AHR activator 63
O=C(COc1ccc(S(=O)(=O)N2CCOCC2)cc1)Nc1ccccc1Cl	none
COc1ccc(/C=N/Nc2nccnc2Cl)cc1	none
CCOC(=O)N1CCc2c(sc(NC(=O)CN3CCOCC3)c2C#N)C1	none
Nc1ccc(O)c2c1C(=O)c1ccccc1C2=O	none
O=c1[nH]c(CSc2ncccn2)nc2c1cnn2-c1ccccc1	AHR activator 118.8
COc1nc(-c2ccncc2)nc2ccccc12	AHR activator 75
O=C(CN1CCCc2ccccc21)N/N=C/c1ccc(O)cc1O	AHR activator 53
COc1ccccc1Nc1nnc(SCC(=O)NC(=O)Nc2ccc3c(c2)OCCO3)s1	none
COc1cc(N)c(Cl)cc1C(=O)OCC(=O)N1CCCCCC1	none
Cn1c(CNC(=O)CCNC(=O)c2ccc(F)c(F)c2)cc(=O)n(C)c1=O	none
c1cncc(N=c2scc(-c3cccc4ccccc34)n2CCCn2ccnc2)c1	AHR activator 55.7
CCC(NC(=O)c1cncc(Br)c1)c1ccccc1 (stereo not drawn)	none
O=C(Nc1cccc(-n2cnnn2)c1)c1ccc(C(F)(F)F)cc1	AHR activator 69
Cc1ccc(CNC(=O)C2CCCN(c3cnccn3)C2)cc1 (stereo not drawn)	AHR activator 58
COc1ccc(Cl)cc1NC(=O)Nc1cnccn1	AHR activator 53
Clc1ncccc1-c1nc2ccccc2s1	none
OCCNc1nc(N2CCCC2)nc(N2CCCC2)n1	none
CCOc1ccccc1N(CC(=O)NCCc1ccccc1)C(=O)CCC(=O)Nc1ccccn1	none
CC(=O)c1sc(Nc2ccccn2)nc1C	AHR activator 61
CC(C)c1ccc(NC(=O)c2cc(S(=O)(=O)N3CCCC3)c[nH]2)cc1	AHR activator 49
Cc1ccccc1NC(=O)/C=C/c1ccc([N+](=O)[O-])s1	AHR activator 50 (no result: APOBEC3G inh, A3A deaminase, NTR1 ag)
O=C(Nc1cnccn1)Nc1cccc(Cl)c1Cl	AHR activator 49
Cn1ccsc1=NC(=O)c1ccc(Cl)c([N+](=O)[O-])c1	AHR activator 68

High-throughput results as filed in PubChem.
